Screens as filed in PubChem BioAssay.
Shiga toxin inh – inhibitors of Shiga toxin in Vero cells. AID 2315. 290,000 tested, 9.2% active. Vero cells, Shiga toxin protein synthesis inhibition reporter. inhibition, % at 38.7 µM; in the data active = inhibition mostly above about 28%, no sharp cut-off; inactive = mostly below about 43%; also: 0% is about no effect
Pf growth 96h – inhibits malaria parasite growth, 96 h; 320,000 tested, 6.9% active; P. falciparum luciferase reporter growth, 96 h; Potency, µM (series often up to 28.7 µM), for inactives: top-dose activity change, negative = inhibition, actives largely listed as inhibitors; also: potency is read from the fitted curve at half-maximal effect; % is scaled to controls: 0 for no effect and ±100 for the full control effect
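Cell-based qHTS: luciferase-tagged P. falciparum in erythrocytes (2% hematocrit, 0.05% parasitemia final) incubated with compounds for 96 hours, 37 C, 5% CO2; luciferase detection reagent then added and luminescence measured.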
Cycloheximide cs – counter-screen hit for Shiga toxin inhibitors, cycloheximide; AID 2314; max response, %; 300,000 tested, 12% active; cell reporter, cycloheximide protein synthesis inhibition counterscreen; in the data active = max response mostly above about 13%, no sharp cut-off; inactive = mostly below about 14%; also: read at 38.3 µM for the half of the compounds with a filed dose; 0% is about no effect
LmPK inh – LmPK (Leishmania mexicana) enzyme inhibition. Q27686. purified LmPK, Kinase-Glo ATP luminescence, 1 h. Potency, µM (top dose mostly 57.5 µM), inactives show at the highest dose activity change, negative = inhibition, actives largely listed as inhibitors. 290,000 tested, 0.37% active. AID 1721; also: potency is read from the fitted curve at half-maximal effect; % is scaled to controls: 0 for no effect and ±100 for the full control effect
Target sequence (Q27686 whole entry, looked up): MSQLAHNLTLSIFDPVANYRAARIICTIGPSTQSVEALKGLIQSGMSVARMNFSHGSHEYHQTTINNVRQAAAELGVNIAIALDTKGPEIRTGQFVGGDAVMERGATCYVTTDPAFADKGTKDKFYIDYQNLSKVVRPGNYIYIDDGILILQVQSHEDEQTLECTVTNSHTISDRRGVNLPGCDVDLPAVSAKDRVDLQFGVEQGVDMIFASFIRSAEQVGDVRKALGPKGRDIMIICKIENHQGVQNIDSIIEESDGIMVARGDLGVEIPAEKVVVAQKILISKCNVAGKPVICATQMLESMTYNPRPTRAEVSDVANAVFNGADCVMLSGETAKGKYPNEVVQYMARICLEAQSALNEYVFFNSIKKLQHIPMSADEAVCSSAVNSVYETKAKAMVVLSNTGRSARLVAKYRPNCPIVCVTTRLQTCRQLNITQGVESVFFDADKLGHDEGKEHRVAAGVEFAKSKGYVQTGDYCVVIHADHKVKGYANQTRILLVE
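Pyruvate kinase activity monitored as ATP production (luciferase luminescence). Conditions: 0.1 nM enzyme, 0.5 mM PEP, 0.1 mM ADP, 1 h, RT; normalized against uninhibited and no-enzyme wells.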
Pf growth 48h – inhibits P. falciparum growth in the first generation, 48 h | P. falciparum luciferase growth in erythrocytes, 48 h | Potency, µM (doses to about 28.7 µM), without a hit: at the highest dose activity change, negative = inhibition, usual class: inhibitors | 310,000 tested, 5.9% active | AID 504832; also: potency is read from the fitted curve at half-maximal effect; % is scaled to controls: 0 for no effect and ±100 for the full control effect
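Compounds are pin-transferred into medium, infected erythrocytes (2% hematocrit, 0.1% parasitemia final) are added, and plates sit one parasite generation at 37 C in 5% CO2. Detection reagent is then added and luminescence measured.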
Starred values were filed as active, the others as inactive. Hits are enriched below; roughly 22% of the tested compounds scored in any of these assays. Unless noted, calls follow the shape of the dose curve; as a rule, active = well fitted inhibition curve with a large enough effect; inconclusive = small, poorly fitted or top-dose-only effect, or another doubt; inactive = no such curve, though single readings can be large or run the other way.

Results for O=C(C1CCN(S(=O)(=O)c2ccccc2)CC1)N1CCN(Cc2ccc3c(c2)OCO3)CC1 ?
Shiga toxin inh: -7; Pf growth 96h: -26%; Cycloheximide cs: 2; LmPK inh: 0%; Pf growth 48h: -9%

What do the screens show for `CC(C)(C)OC(=O)CNC(=O)c1[nH]cnc1C(=O)NC1CCN(C(=O)OC(C)(C)C)CC1`?
Shiga toxin inh: -13; Pf growth 96h: inconclusive; Cycloheximide cs: -5; LmPK inh: -5%; Pf growth 48h: inconclusive

How did COC(=O)c1ccccc1NC(=O)CSc1nncn1-c1cccnc1 do in these assays?
Shiga toxin inh: -6; Pf growth 96h: inconclusive; Cycloheximide cs: -2; LmPK inh: -5%; Pf growth 48h: 20%

Results for Cc1nc2cc(C(F)(F)F)ccc2n1C1CCN(Cc2nnnn2Cc2ccc3c(c2)OCO3)CC1 ?
Shiga toxin inh: -11; Pf growth 96h: -1%; Cycloheximide cs: -6; LmPK inh: -2%; Pf growth 48h: 4.7µM*

How did COc1cccc(CNC(=O)c2ccccc2-c2ccccc2)c1 do in these assays?
Shiga toxin inh: -10; Pf growth 96h: inconclusive; Cycloheximide cs: 6; LmPK inh: -8%; Pf growth 48h: 1%

What do the screens show for `CNC(=O)C1CC(=O)N(Cc2ccc3c(c2)OCO3)C(=Nc2ccc(OC)cc2)S1` (stereo not drawn)?
Shiga toxin inh: -17; Pf growth 96h: inconclusive; Cycloheximide cs: -1; LmPK inh: -3%; Pf growth 48h: inconclusive

How did O=c1c([N+](=O)[O-])cc(C(F)(F)F)cn1Cc1c(Cl)cccc1Cl do in these assays?
Shiga toxin inh: -6; Pf growth 96h: 112%; Cycloheximide cs: -1; LmPK inh: -8%; Pf growth 48h: 13%

Results for N=c1c(C(=O)NC2CCCC2)cc2c(=O)n3ccccc3nc2n1Cc1ccccc1 ?
Shiga toxin inh: -16; Pf growth 96h: inconclusive; Cycloheximide cs: -1; LmPK inh: 5%; Pf growth 48h: inconclusive

Results for CCN1CCN(C(=O)CN2C(=O)c3ccccc3S2(=O)=O)CC1 ?
Pf growth 96h: 66%; Pf growth 48h: 15%

What do the screens show for `CCC(=O)Nc1cccc(-c2csc(-c3ccccc3)n2)c1`?
Shiga toxin inh: 62*; Pf growth 96h: -2%; Cycloheximide cs: 54*; LmPK inh: -1%; Pf growth 48h: 34%

What do the screens show for `O=C(NCC(=O)N1CCN(c2ncccn2)CC1)c1ccc(F)cc1`?
Pf growth 96h: 69%; Pf growth 48h: 99%

What do the screens show for `O=C(COC(=O)c1ccc2ncsc2c1)Nc1cc(Cl)ccc1F`?
Pf growth 96h: 49%; Pf growth 48h: -4%

How did COc1cccc(NC(=O)COc2ccccc2C(N)=O)c1 do in these assays?
Shiga toxin inh: 60*; Pf growth 96h: 270%; Cycloheximide cs: 40*; LmPK inh: inconclusive; Pf growth 48h: 225%

Results for Cc1ccc(NC(=O)CCOc2ccccc2C)cc1F ?
Shiga toxin inh: 38; Pf growth 96h: 0%; Cycloheximide cs: 30*; LmPK inh: 1%; Pf growth 48h: 17%

What do the screens show for `Cc1ccc(S(=O)(=O)/N=C(/NNC(=O)c2cccc(Cl)c2)c2ccccc2)cc1`?
Shiga toxin inh: 99*; Pf growth 96h: inconclusive; Cycloheximide cs: 33*; LmPK inh: 8%; Pf growth 48h: 218%

How did COc1cccc(C2Nc3ccc4ccccc4c3C3=C2C(=O)CC(C)(C)C3)c1OCC(=O)O (stereo not drawn) do in these assays?
Shiga toxin inh: -9; Pf growth 96h: inconclusive; Cycloheximide cs: 1; LmPK inh: -3%; Pf growth 48h: inconclusive

What do the screens show for `O=c1c2ccccc2nc(-c2ccco2)n1-c1ccccc1`?
Shiga toxin inh: -2; Pf growth 96h: 8.3µM*; Cycloheximide cs: 5; LmPK inh: 3%; Pf growth 48h: inconclusive

Results for Cc1cc(NC(=O)CCC(=O)N(c2ccccc2)C(C(=O)NCC2CCCO2)c2cccnc2)no1 (stereo not drawn) ?
Shiga toxin inh: -7; Pf growth 96h: 10µM*; Cycloheximide cs: -3; LmPK inh: 1%; Pf growth 48h: -1%

What do the screens show for `COC1CCCCC1Nc1cc(C)cc(C)c1` (stereo not drawn)?
Shiga toxin inh: -14; Pf growth 96h: 13µM*; Cycloheximide cs: -4; LmPK inh: -11%

What do the screens show for `COC(=O)c1sccc1NC(=O)CC1C(=O)NCCN1C(=O)Nc1cc(Cl)ccc1OC` (stereo not drawn)?
Shiga toxin inh: 26; Pf growth 96h: inconclusive; Cycloheximide cs: 11; LmPK inh: 2%; Pf growth 48h: -19%

What do the screens show for `CCN1C(=O)[C@@H]2[C@@H](c3ccc(-c4ccc(OC)cc4)cc3)N3CCC[C@@]3(C(=O)OC)[C@@H]2C1=O`?
Pf growth 96h: 12µM*; Pf growth 48h: 9.3µM*

How did O=C(C[n+]1cccc(CNC(=O)c2ccc(OC(F)F)cc2)c1)c1ccccc1 do in these assays?
Shiga toxin inh: -6; Pf growth 96h: inconclusive; Cycloheximide cs: -4; LmPK inh: 1%; Pf growth 48h: -6%

Results for CC(C)CCNC(=O)c1c(N)n(Cc2ccc3c(c2)OCO3)c2nc3ccccc3nc12 ?
Shiga toxin inh: -10; Pf growth 96h: 12µM*; Cycloheximide cs: -2; LmPK inh: 9%

Results for N#Cc1cc(N)ccc1-n1cccc1 ?
Shiga toxin inh: -6; Pf growth 96h: 21%; Cycloheximide cs: -1; LmPK inh: 0%; Pf growth 48h: 40%

How did CC1CCC2(CC1)NC(=O)N(CC(=O)Nc1cccc(S(=O)(=O)N3CCCC3)c1)C2=O (stereo not drawn) do in these assays?
Pf growth 96h: -26%; Pf growth 48h: inconclusive

What do the screens show for `COC(=O)/C(=C\C(=O)c1ccccc1)Nc1ccc(OC)cc1`?
Shiga toxin inh: 58*; Pf growth 96h: 127%; Cycloheximide cs: 50*; LmPK inh: 1%; Pf growth 48h: 110%

How did O=S(=O)(c1cnccc1N1CCN(CCO)CC1)N1CCCCC1 do in these assays?
Shiga toxin inh: -7; Pf growth 96h: 37%; Cycloheximide cs: 0; LmPK inh: 0%; Pf growth 48h: 6%

How did N#CCC(=O)Nc1ccc(C(=O)OCC(=O)c2ccc3c(c2)NC(=O)CO3)cc1 do in these assays?
Pf growth 96h: inconclusive; Pf growth 48h: 13µM*

What do the screens show for `COC(=O)Cn1cnc2c(cnn2-c2ccccc2)c1=O`?
Shiga toxin inh: 22; Pf growth 96h: inconclusive; Cycloheximide cs: 16*; LmPK inh: -2%; Pf growth 48h: 15%

Results for Cc1cc(C)cc(NS(=O)(=O)c2c(C)[nH]c(=O)[nH]c2=O)c1 ?
Shiga toxin inh: 19; Pf growth 96h: 2.1µM*; Cycloheximide cs: 5; LmPK inh: 0%; Pf growth 48h: 12%

Results for Cc1nn(C(=O)CNS(=O)(=O)c2ccccc2)c(C)c1Sc1ccc(Cl)cc1 ?
Shiga toxin inh: 12; Pf growth 96h: 18%; Cycloheximide cs: 2; LmPK inh: 2%; Pf growth 48h: 1%

What do the screens show for `O=C(NCC1CCCN(C(=O)c2cscn2)C1)c1ccc(-c2ccccc2)cc1` (stereo not drawn)?
Shiga toxin inh: 7; Pf growth 96h: inconclusive; Cycloheximide cs: 8; LmPK inh: 6%; Pf growth 48h: inconclusive

What do the screens show for `COc1ccccc1C1=NN(C(=O)c2ccccc2)C(c2ccc(Br)cc2)C1` (stereo not drawn)?
Shiga toxin inh: 9; Pf growth 96h: 4%; Cycloheximide cs: 17*; LmPK inh: -1%; Pf growth 48h: 3.7µM*
